SMILES strings stand for the structures. Records with an inconclusive call do not appear. The source made the active and inactive calls. The calls were made as follows: active = hit-call score of the fitted dose curve at least 0.9, where 1 is the maximum; inconclusive = response in the unintended direction; inactive = score below 0.9.

Chain of Cytochrome P450 2C19 (Homo sapiens) (P33261 whole entry, looked up): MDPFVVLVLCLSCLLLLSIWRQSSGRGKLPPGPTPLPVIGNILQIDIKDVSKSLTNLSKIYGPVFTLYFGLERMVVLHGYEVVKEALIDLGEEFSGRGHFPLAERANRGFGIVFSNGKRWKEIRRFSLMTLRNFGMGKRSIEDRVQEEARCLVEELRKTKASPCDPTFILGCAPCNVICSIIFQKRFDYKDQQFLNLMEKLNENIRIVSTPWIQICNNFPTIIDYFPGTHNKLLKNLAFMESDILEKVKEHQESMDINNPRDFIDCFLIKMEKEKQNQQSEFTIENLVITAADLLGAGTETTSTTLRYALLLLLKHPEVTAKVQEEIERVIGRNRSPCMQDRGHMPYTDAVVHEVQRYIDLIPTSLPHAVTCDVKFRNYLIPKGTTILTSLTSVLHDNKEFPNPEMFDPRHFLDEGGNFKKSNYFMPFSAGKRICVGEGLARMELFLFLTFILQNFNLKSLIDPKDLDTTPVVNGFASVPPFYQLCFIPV

Read-out in this experiment: Cytochrome P450 2C19 (Homo sapiens) (UniProt P33261)
Briefly: CLD_CYP2C19_48hr: CellzDirect (CLD) Gene Expression Assay for xenobiotic metabolism (CYP2C19) at 48 hours (AID 2283700).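 Also: fitted upward so actives raise CYP2C19 mRNA above the 0.2% DMSO vehicle.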 On the procedure:
CLD_48hr is a cell-based, multiplexed-readout assay that uses hepatocyte, a human liver primary cell, with measurements taken at 48 hours after chemical dosing in a 96-well plate.CLD_CYP2C19_48hr is one of 16 assay component(s) measured or calculated from the CLD_48hr assay. It is designed to make measurements of mRNA induction, a form of inducible reporter, as detected with chemiluminescence signals by Quantitative Nuclease Protection Assay (qNPA) technology.Data from the assay component CLD_CYP2C19_48hr was analyzed at the endpoint, CLD_CYP2C19_48hr, in the positive analysis fitting direction relative to DMSO as the negative control and baseline of activity. Using a type of inducible reporter, gain-of-signal activity can be used to understand changes in the reporter gene as they relate to the gene CYP2C19. Furthermore, this assay endpoint can be referred to as a primary readout. To generalize the intended target to other relatable targets, this assay endpoint is annotated to the cyp intended target family, where subfamily is xenobiotic metabolism.
Human hepatocyte cultures were treated daily for two consecutive days with fresh dosing solutions containing appropriate concentrations of the 320 ToxCast chemicals (chemical identities were blinded to CellzDirect and other ToxCast collaborators), vehicle control (0.2% DMSO), and positive control inducers as summarized in Table 1. Due to the large number of treatment groups and chemicals examined, the ToxCast chemicals were divided into two groups (spanning two independent cultures of hepatocytes from separate donor preparations (Hu778: ToxCast plates 1 and 2; Hu776: ToxCast plates 3 and 4). Each preparation of human hepatocyte cultures was treated with respective vehicle control, medium only control, set of six positive controls/reference chemicals for the five hepatic receptor pathways, and a subset of eight of the ToxCast chemicals (indoxacarb, pyrithiobac-sodium, norflurazon, cyhalofop-butyl, methomyl, thiram, acetochlor, and propiconazole). These replicate data, coupled with internal replicates designed within the blinded ToxCast chemical library, provided additional data to evaluate interindividual differences between hepatocyte preparations and their potential impact on chemical profiles.Cell morphology and integrity were evaluated using phase-contrast microscopy as an indicator of hepatocyte cell health (Tyson & Green, 1987). Cultures for each treatment group (i.e., media, vehicle [0.2% DMSO], positive control inducers [multiple concentrations], and the ToxCast chemicals [multiple concentrations]) were observed and cell morphology was assessed relative to vehicle control cultures at each harvest time point (0, 6, 24, or 48 h). […] Images were evaluated at the conclusion of the study to assess changes in cell integrity and account for the effects of chemical exposure on uncharacteristic changes in concentration-dependent gene expression profiles. The results from these determinations of apparent cytotoxicity were annotated (yes/no) alongside the corresponding qNPA data for reference.At the conclusion of each treatment period, hepatocyte cultures (96-well) were washed with 1 volume of HBSS, lysed by addition of 25 ul ArrayPlate lysis buffer (HTG, Tucson, AZ), and 70 ul/well of Denaturation Oil, denatured by incubation at 95C for 10 min, and frozen at approximately -70C until analysis by nuclease protection assay (qNPA) (Roberts et al., 2007). For qNPA analysis, cell lysates were thawed at 50C for approximately 30 min, qNPA probes were added, and samples were incubated at 95C for 10 min to begin the detection process by denaturing the target RNA, dissociating the duplexes and secondary structure hybridization. At the conclusion of the hybridization period, S1 nuclease reagent was added to each sample to digest all nonprotected nucleotides at 50C for 60-90 min. […]
In the case of `CS(=O)(=O)c1ccc(C(=O)C2C(=O)CCCC2=O)c([N+](=O)[O-])c1`, the call was inactive.

For the molecule `C=C(C)CN(CC)c1c([N+](=O)[O-])cc(C(F)(F)F)cc1[N+](=O)[O-]`, the call was inactive. The result for `CCN(CC)C(=O)C(C)Oc1cccc2ccccc12` (stereo not drawn) reads “inactive”; that for `Nc1cnn(-c2ccccc2)c(=O)c1Cl`, “inactive”; that for `CC(C)=CC1C(C(=O)OCc2coc(Cc3ccccc3)c2)C1(C)C` (stereo not drawn), “inactive”.

With `CC(C)(C)C(=O)C(Oc1ccc(Cl)cc1)n1cncn1` (stereo not drawn), the molecule was classed as inactive.

Take `O=c1n(Cl)c(=O)n(Cl)c(=O)n1Cl`: the molecule was called inactive. The result for `CCNC(=O)NC(=O)C(C#N)=NOC` reads “inactive”. The result for `COC(=O)NS(=O)(=O)c1ccc(N)cc1` reads “inactive”; that for `N#CN=C1SCCN1Cc1ccc(Cl)nc1`, “inactive”; that for `Nc1c(Cl)c(Cl)nc(C(=O)O)c1Cl`, “inactive”. The result for `CC(C)C1(C)N=C(c2ncccc2C(=O)O)NC1=O` (stereo not drawn) reads “inactive”; that for `Clc1nc(Cl)nc(Nc2ccccc2Cl)n1`, “inactive”. As for `CCOC(=O)C(C)OC(=O)c1cc(Oc2ccc(C(F)(F)F)cc2Cl)ccc1[N+](=O)[O-]` (stereo not drawn), the molecule was called inactive.

As to `COc1ccc(-c2ccccc2)cc1NNC(=O)OC(C)C`, the call was inactive. `C=CCOC(=O)C(C)(C)OC(=O)c1cc(-n2c(=O)cc(C(F)(F)F)n(C)c2=O)ccc1Cl`: the result was inactive. The result for `COc1cc(OC)nc(NC(=O)NS(=O)(=O)c2ncccc2OCC(F)(F)F)n1` reads “inactive”; that for `O=C1C2CC=CCC2C(=O)N1SC(Cl)(Cl)Cl` (stereo not drawn), “inactive”.

For the molecule `CNC(=O)N(C)c1nnc(C(C)(C)C)s1`, the call was inactive. Take `CCSC(=O)N1CCCCCC1`: the result was inactive. The result for `COCC(=O)N(c1c(C)cccc1C)C(C)C(=O)OC` (stereo not drawn) reads “inactive”; that for `CC(C)N1C(=O)N(c2ccccc2)CSC1=NC(C)(C)C`, “inactive”; that for `CN=C=S`, “inactive”. The result for `COc1cc(Cl)c(OC)cc1Cl` reads “inactive”; that for `N#Cc1c(Cl)cccc1Cl`, “inactive”.

On to `Cc1nc(N(C)C)nc(OC(=O)N(C)C)c1C`, for which the molecule was called inactive. The result for `COP(=O)(OC)O/C(C)=C/C(=O)N(C)C` reads “inactive”; that for `CCOc1nc(F)cc2nc(S(=O)(=O)Nc3c(Cl)cccc3Cl)nn12`, “inactive”; that for `CC1(C)CON(Cc2ccccc2Cl)C1=O`, “inactive”. As for `CCCN(CC)CC1COC2(CCC(C(C)(C)C)CC2)O1` (stereo not drawn), the molecule was called inactive. In the case of `CC(C)N1C(=O)c2ccccc2NS1(=O)=O`, the molecule was classed as inactive. The result for `O=C(O)c1c(Cl)ccc2cc(Cl)cnc12` reads “inactive”; that for `CC1(C)C(C(=O)OC(C#N)c2cccc(Oc3ccccc3)c2)C1(C)C` (stereo not drawn), “inactive”. The result for `CC(C)Oc1cccc(NC(=O)c2ccccc2C(F)(F)F)c1` reads “inactive”; that for `CCCC(=NOCC)C1=C(O)CC(CC(C)SCC)CC1=O` (stereo not drawn), “inactive”; that for `COC(=O)c1c(C(F)F)nc(C(F)(F)F)c(C2=NCCS2)c1CC(C)C`, “inactive”. With `CC1(C)C(C=C(Cl)Cl)C1C(=O)OC(C#N)c1cccc(Oc2ccccc2)c1` (stereo not drawn), the call was inactive. The result for `CO/N=C(/C1=NOCCO1)c1ccccc1Oc1ncnc(Oc2ccccc2Cl)c1F` reads “inactive”.

The values are drawn from PubChem BioAssay (EPA / NIEHS).
